Source: PubChem BioAssay (NCI)
Compounds without any hit were thinned out: in the full panel of roughly 83,000, 20% have a hit.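 In brief: 96-well plates, 48 h treatment, single concentration, percent growth endpoint.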 A number with no mark means an inactive call. Active and inactive are the calls of the source. How the source made its calls: active means growth percent below 10; inactive means the rest.

The compounds below were run on SK-MEL-5 melanoma (assay: NCI-60 one-dose screen, 48 h (100 = growth as untreated, 0 = no growth, -100 = all killed)). Details: 10 µM unless noted.
COc1cc(-c2nc(-c3nc4cc(C(=O)c5ccccc5)ccc4[nH]3)cc3c2[nH]c2ccccc23)cc(OC)c1OC gave a growth of 75.2%. For COc1cc(C2=NOC(c3cc(OC)c(OC)c(OC)c3)C2)ccc1OCCCCOc1cc2c(cc1OC)C(=O)N1CCC[C@H]1C=N2 (some centres undefined), the growth was -85.3% (active). O=C(CCCCCCc1nc2ccc(Br)cc2[nH]1)NO was tested, and the growth was -81.5% (active). For CCCCOc1ncnc2nc[nH]c12, the growth was 105%. With CC(C)=CCC[C@H](C)c1ccc(C)c2c1OCN(CCO)C2 the growth was 81.2%. Work on O=C(Nc1cccc(Cl)c1)Nc1cc(C(F)(F)F)ccc1Cl yielded a growth of 24.4%. Compound CCCCC(CCc1ccccn1)C(=O)c1ccccc1 (centres undefined) has a growth of 103%. With Nc1cccc(S(=O)(=O)c2cccc(N)c2)c1 the growth was 113%. For O=C(Nc1ccc2ncnc(Nc3ccc(F)c(Cl)c3)c2c1)c1cccs1, the growth was 67.1%. O=[N+]([O-])c1ccccc1CN1CCCCC1 gave a growth of 105%. COc1cc2c(cc1OCCCOc1cc3c(cc1OC)C(=O)N1CCC[C@H]1C=N3)C=CC(C)(C)O2 gave a growth of 66.4%. Compound CCCCCCCCCC1=NC(C)(C)CN1C(C)(C)CO has a growth of 84%. Compound COCCn1c(Nc2ccc(C(=O)NO)cc2)nc2ccccc21 has a growth of 47.4%. O=C(CSc1ccc(Cl)cc1)Nc1ccc(-c2nc3ccccc3s2)c(Cl)c1 showed a growth of 79%. Work on COc1cc(/C=C2\C(=O)Nc3ccc(N(C)C)cc32)cc(OC)c1OC yielded a growth of 21.5%. CC(C)(C)NC(=O)C(OC(=O)C1CCc2cc(F)ccc2O1)c1ccccc1Cl (centres undefined) showed a growth of 94.5%. CSCCC1NC(=O)C(C(C)=Nc2ccccc2)=C1O (centres undefined) gave a growth of 112%. CC1(C)C2CCC(O)(C(=O)O)C1C2 (centres undefined) was tested, and the growth was 107%. With COc1ccc(CCN2COc3c([C@@H](C)CCC=C(C)C)ccc(C)c3C2)cc1OC the growth was 18.2%. In the case of COc1ccc(C(=O)C(CN(C)C)c2ccccc2)cc1 (centres undefined), the growth was 43.7%. Work on Oc1ccc(CCCCCCc2ccc(O)cc2)cc1 yielded a growth of 50.2%. c1ccc(C2=Nc3ccccc3SC2)cc1 was tested, and the growth was 105%. In the case of O=C(O)c1cn(-c2ccccc2)nc1-c1ccc(O)cc1, the growth was 106%. For COc1cc(/C=C/C(=O)c2c(C)nc3ccccc3c2C)ccc1OCCCOc1cc2c(cc1OC)C(=O)N1CCC[C@H]1C=N2, the growth was -98.8% (active). COc1ccc(Br)c2ccccc12 was tested, and the growth was 107%. CC(=O)c1cccc(Nc2ncnc3ccc(NC(=O)c4ccco4)cc23)c1 gave a growth of 70.4%. For CCN(CC)c1ccc(C(=N)c2ccc(N(C)C)cc2)cc1, the growth was -80.1% (active). CCCCCCCCCCCCCCCCCC1=NC(C)(C)CN1C(C)(C)CO was tested, and the growth was -53% (active). In the case of COC(=O)c1ccc(NC(N)=NCCC(C)(C)c2ccc(C(F)(F)F)cc2)nc1, the growth was -85.4% (active). With CCCCCCCCCCCC1=NC(C)(C)CN1C(C)(C)CO the growth was 8.52% (active). In the case of CO[C@@]12[C@@H]3NC3CN1C1=C(C(=O)C(N)=C(C)C1=O)[C@@H]2COC(N)=O (some centres undefined), the growth was -96% (active). With Cc1cc(NC(=O)c2ccc(N)cc2)ccc1N=Nc1ccc2cc(S(=O)(=O)O)cc(S(=O)(=O)O)c2c1 the growth was 111%. CCCCCCCCCCCCCCCC1=NCC[N+]1(CCO)CCO gave a growth of 89.6%. For CC1CN(CCCOC(=O)Nc2ccc(Cl)cc2)CCN1C(C)(C)C (centres undefined), the growth was 97.6%. O=c1c2sc3ccccc3c2nnn1-c1ccc(F)c(Cl)c1 gave a growth of 67.3%. In the case of Clc1ccccc1Nc1nnc(-c2ccncc2)s1, the growth was 97.7%. With COc1cc2c(cc1I)-c1c(cc(OC)c(OC)c1OC)CC[C@@H]2NC(C)=O the growth was 2.44% (active). COC(=O)c1cc(Cl)cc([N+](=O)[O-])c1O was tested, and the growth was 106%. For CCN(CC)c1ccc2nc3c4ccccc4c(=O)cc-3n(-c3ccccc3)c2c1, the growth was -98.1% (active).

The compounds below were run on UACC-62 melanoma in the same assay as above. Details: 10 µM unless noted.
In the case of COc1cc(C2=NOC(c3cc(OC)c(OC)c(OC)c3)C2)ccc1OCCCCOc1cc2c(cc1OC)C(=O)N1CCC[C@H]1C=N2 (some centres undefined), the growth was -76.6% (active). For O=C(CCCCCCc1nc2ccc(Br)cc2[nH]1)NO, the growth was -79.8% (active). With CCCCOc1ncnc2nc[nH]c12 the growth was 104%. CC(C)=CCC[C@H](C)c1ccc(C)c2c1OCN(CCO)C2 was tested, and the growth was 96.1%. Compound CCCCC(CCc1ccccn1)C(=O)c1ccccc1 (centres undefined) has a growth of 107%. Work on Nc1cccc(S(=O)(=O)c2cccc(N)c2)c1 yielded a growth of 102%. With O=C(Nc1ccc2ncnc(Nc3ccc(F)c(Cl)c3)c2c1)c1cccs1 the growth was 56.4%. O=[N+]([O-])c1ccccc1CN1CCCCC1 was tested, and the growth was 103%. In the case of COc1cc2c(cc1OCCCOc1cc3c(cc1OC)C(=O)N1CCC[C@H]1C=N3)C=CC(C)(C)O2, the growth was 81%. CCCCCCCCCC1=NC(C)(C)CN1C(C)(C)CO was tested, and the growth was 98.8%. In the case of COCCn1c(Nc2ccc(C(=O)NO)cc2)nc2ccccc21, the growth was 25.8%. Work on O=C(CSc1ccc(Cl)cc1)Nc1ccc(-c2nc3ccccc3s2)c(Cl)c1 yielded a growth of 58.4%. COc1cc(/C=C2\C(=O)Nc3ccc(N(C)C)cc32)cc(OC)c1OC was tested, and the growth was -0.443% (active). CC(C)(C)NC(=O)C(OC(=O)C1CCc2cc(F)ccc2O1)c1ccccc1Cl (centres undefined) was tested, and the growth was 87.6%. For CSCCC1NC(=O)C(C(C)=Nc2ccccc2)=C1O (centres undefined), the growth was 101%. Work on CC1(C)C2CCC(O)(C(=O)O)C1C2 (centres undefined) yielded a growth of 91%. COc1ccc(CCN2COc3c([C@@H](C)CCC=C(C)C)ccc(C)c3C2)cc1OC showed a growth of 65.5%. Work on COc1ccc(C(=O)C(CN(C)C)c2ccccc2)cc1 (centres undefined) yielded a growth of 33.8%. Oc1ccc(CCCCCCc2ccc(O)cc2)cc1 showed a growth of 13.7%. Work on c1ccc(C2=Nc3ccccc3SC2)cc1 yielded a growth of 96.7%. O=C(O)c1cn(-c2ccccc2)nc1-c1ccc(O)cc1 was tested, and the growth was 90.8%. For COc1cc(/C=C/C(=O)c2c(C)nc3ccccc3c2C)ccc1OCCCOc1cc2c(cc1OC)C(=O)N1CCC[C@H]1C=N2, the growth was -81.3% (active). COc1ccc(Br)c2ccccc12 was tested, and the growth was 107%. Work on CC(=O)c1cccc(Nc2ncnc3ccc(NC(=O)c4ccco4)cc23)c1 yielded a growth of 84.1%. CCN(CC)c1ccc(C(=N)c2ccc(N(C)C)cc2)cc1 was tested, and the growth was 5.14% (active). For CCCCCCCCCCCCCCCCCC1=NC(C)(C)CN1C(C)(C)CO, the growth was -86.9% (active). CO[C@@]12[C@@H]3NC3CN1C1=C(C(=O)C(N)=C(C)C1=O)[C@@H]2COC(N)=O (some centres undefined) was tested, and the growth was -15.9% (active). Cc1cc(NC(=O)c2ccc(N)cc2)ccc1N=Nc1ccc2cc(S(=O)(=O)O)cc(S(=O)(=O)O)c2c1 showed a growth of 114%. CCCCCCCCCCCCCCCC1=NCC[N+]1(CCO)CCO showed a growth of 76.2%. CC1CN(CCCOC(=O)Nc2ccc(Cl)cc2)CCN1C(C)(C)C (centres undefined) was tested, and the growth was 84.8%. O=c1c2sc3ccccc3c2nnn1-c1ccc(F)c(Cl)c1 gave a growth of 78.4%. For Clc1ccccc1Nc1nnc(-c2ccncc2)s1, the growth was 95.3%. Compound COc1cc2c(cc1I)-c1c(cc(OC)c(OC)c1OC)CC[C@@H]2NC(C)=O has a growth of 16.4%. COC(=O)c1cc(Cl)cc([N+](=O)[O-])c1O showed a growth of 110%. For CCN(CC)c1ccc2nc3c4ccccc4c(=O)cc-3n(-c3ccccc3)c2c1, the growth was -8.44% (active).
